# Measurements from PubChem BioAssay (Tox21).
# Results filed as inconclusive are left out. Unmarked numbers belong to inactive results. Active and inactive are the calls of the source. Unless noted, calls follow the shape of the dose curve; as a rule, active = well fitted cell-killing curve with a large enough effect in the repeat runs; inconclusive = weak or mixed curves, or effect the other way; inactive = no such curve, though single readings can be large or run the other way.
# Assay: qHTS assay to identify small molecule antagonists of the peroxisome proliferator-activated receptor gamma (PPARg) signaling pathway - cell viability counter screen (AID 743194); also: nearly all actives have a fitted effect of over 55% in size
# Settings: PPARg-bla HEK293H viability, CellTiter-Glo luminescence, 17 h, co-treated with 50 nM rosiglitazone; series mostly up to 62.6 µM; activity change, negative = cytotoxicity: at the top concentration
# Procedure, shortened: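 PPARg-UAS-bla HEK293H cells were plated, rested 5 h at 37 C, then treated with compounds plus rosiglitazone (50 nM final) for 17 h at 37 C; viability was then read by CellTiter-Glo luminescence after 30 min at room temperature.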
# % is scaled to controls: 0 for no effect and ±100 for the full control effect.
row,SMILES,"activity change, negative = cytotoxicity"
1,C[C@H](CCC(=O)NCC(=O)O)[C@H]1CC[C@H]2[C@@H]3[C@H](O)C[C@@H]4C[C@H](O)CC[C@]4(C)[C@H]3C[C@H](O)[C@]12C,2.78%
2,BrC/C=C/CBr,8.68% [at 29.1 µM]
3,Cc1nc(C)nc(N2C[C@@H](C)N(c3ccnc([C@@H](C)O)n3)[C@@H](C)C2)n1,5.46%
4,Nc1cc(S(=O)(=O)O)ccc1S(=O)(=O)O,12.7%
5,CCC(=O)c1ccc(O)cc1,-4.43%
6,CCCCCCCCCCCCCCCC(=O)NCCO,16.2%
7,NS(=O)(=O)c1ccccc1OC(F)(F)F,-2.74%
8,CC(C)COC(=O)CC(C(=O)OCC(C)C)S(=O)(=O)O (stereo unspecified),-0.169%
9,NS(=O)(=O)c1ccc(Cl)c(S(N)(=O)=O)c1,-4.13%
10,CO[Si](CCCS)(OC)OC,2.65%
11,COC(/C=C(\C)CCC=C(C)C)OC,4.25%
12,Cc1ccccc1OCC1CO1 (stereo unspecified),-6.66% [at 81.1 µM]
13,O=c1cc(O)c(Cl)c[nH]1,-0.9%
14,CCN(CCC#N)c1ccccc1,5.04%
15,CCCCCCCC[Si](OCC)(OCC)OCC,9.02%
16,Nc1ccc(S(=O)(=O)NC(=O)c2ccccc2)cc1,-15.9%
17,CC(=O)Nc1ncc([N+](=O)[O-])s1,-10.1%

row,SMILES,"activity change, negative = cytotoxicity"
1,CCC(=O)OCCC(C)CCC=C(C)C (stereo unspecified),0.529%
2,C=CCCCCCCCCCCC,13.8% [at 5.95 µM]
3,CN(C1CCCCC1)S(=O)(=O)c1ccccc1N,-2.42%
4,NCCc1ccn[nH]1,9.43%
5,CCCCCCCCCCC,4.24%
6,COC(=O)CCC(=O)O,19.9%
7,Cc1oc(=O)oc1CN1CCN(c2cc3c(cc2F)c(=O)c(C(=O)O)c2n3C(C)S2)CC1 (stereo unspecified),18.3%
8,CC1CCC(C(C)(C)S)C(=O)C1 (stereo unspecified),-11%
9,CCCCCCCCCOCC1CO1 (stereo unspecified),7.53% [at 81.1 µM]
10,C1=CCC(c2ccccc2)CC1 (stereo unspecified),14.2%
11,CC(C)CCCC(C)CC=O (stereo unspecified),0.802%
12,C=COCCOCCOC=C,6.17%
13,C=CCOCC(O)CCl (stereo unspecified),1.94%
14,CCCCCC(=O)OCC,-21.5%
15,CCCCCCCCCCCCC,11.2%
16,Cc1cccc(C(=O)O)c1[N+](=O)[O-],-5.82%
17,C=C(C)C(=O)OC1CC(C)CC(C)(C)C1 (stereo unspecified),-18.1%

# Assay: qHTS assay for small molecule agonists of the antioxidant response element (ARE) signaling pathway (AID 743202; active = well fitted activation curve with a large enough effect in the signal ratio in the repeat runs, not every such curve was filed as active; the % refers to the signal ratio; also: potency is read from the fitted curve at half-maximal effect)
# Settings: HepG2 ARE-bla reporter, beta-lactamase FRET, 16 h; series mostly up to 73.3 µM; activation: at the top concentration
# Procedure, shortened: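 Compounds delivered in DMSO to ARE-bla HepG2 cells (2,000 cells/well, pre-incubated 5 h) and left 16 h at 37 C. LiveBLAzer B/G FRET substrate then added for 2 h at RT before fluorescence reading.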
SMILES,activation,Potency
O=C(O)c1ccccc1C(=O)Nc1ccc(S(=O)(=O)Nc2nccs2)cc1,0%,–
CCOC(=O)CC(CC(=O)OCC)(OC(C)=O)C(=O)OCC,7.21%,–
Cc1ccccc1OCC1CO1 (stereo unspecified),-8.89% [at 94.8 µM],–
CCCCCCCC[Si](OCC)(OCC)OCC,-18.7%,–
CC(C)CCCC(C)CC=O (stereo unspecified),1.88%,–
Oc1ccccc1Cc1ccccc1O,–,38.6 µM (active)
CCCOCCOCCOCCO,6.16%,–
